Results on 77 compounds are retold here after PubChem BioAssay AID1379 (National Center for Advancing Translational Sciences (NCATS), 2008).

The structures appear in SMILES notation. Hit rate of the full screen: of about 200,000 compounds, about 560 (0.28%) were called active. Where a call stands in place of a potency, no number is given. The full list was thinned out, with actives kept by preference. A number with no mark means an inactive call. Calls come from the whole dose curve; as a rule, active = well fitted inhibition curve with a large enough effect; inconclusive = small, poorly fitted or top-dose-only effect; inactive = flat fitted curve, though single readings scatter.
Potency is the fitted concentration of half-maximal effect.

This assay concerns the target Luciferin 4-monooxygenase (Photuris pensylvanica) (UniProt Q27757). The experiment in a line: Counterscreen for Luciferase (Kinase-Glo TM) Inhibition. Note: nearly all actives have a fitted effect of over 60% in size. The conditions noted are these: ATP luminescence, 8 min; series mostly up to 38.3 µM. The protocol: NCGC Assay Overview: NIH Molecular Libraries Screening Centers Network [MLSCN] NIH Chemical Genomics Center [NCGC] MLSCN Grant: None Luciferase (Kinase-Glo, Promega Corporation) was assayed for its ability to generate light using ATP and luciferin as substrates. The ATP concentration in the assay (10 uM) was within the linear range of enzyme activity for the assay conditions used.
NCGC Assay Protocol Summary: Four uL of substrate mix (final concentration, 50 mM imidazole pH 7.2, 50 mM KCl, 7 mM MgCl2, 10 uM ATP, 0.01% Tween 20, 0.05% BSA) was dispensed into white 1536 well plates. Twenty-three nL of compound was delivered by a pin tool and 2 uL of luciferase detection mix (Kinase-Glo, Promega)) was added. Following 8-minute incubation at ambient temperature, luminescence was measured by a ViewLux (Perkin Elmer) at 5 seconds exposure/plate.
(In general: A counterscreen serves to expose hits that act by an unwanted route or on another target.)
Take `Cc1nn2c3ccccc3nc2n(C)c1=O`: the activity change, negative = inhibition result is “inactive”.

As for `CCOC(=O)C1=C(C)c2ccccc2OC1(C)C(=O)OCC` (configuration not stated), the activity change, negative = inhibition result was “inactive”.

As for `Cc1occc1C(=O)Nc1nnc(C2CCCCC2)s1`, the activity change, negative = inhibition result is “inactive”.

Consider `Cc1ccnc(NC(=O)c2ccoc2C)c1`, for which the Potency was 6.31 µM (active).

For `COc1ccc2nc(Nc3nc(-c4cc5ccccc5oc4=O)cs3)sc2c1`, the activity change, negative = inhibition entry is “inactive”.

Consider `O=c1c(O)c(Br)ccc2c(Br)c(O)c(O)c(O)c12`, for which the activity change, negative = inhibition entry is “inactive”.

`N/C(=N\OC(=O)c1ccc([N+](=O)[O-])cc1)c1ccccn1`: the Potency was 8.91 µM (active).

For the compound `O=C(Oc1ccccc1)c1ccc2nccnc2c1`, the activity change, negative = inhibition result was “inactive”.

As for `CCCCC/C=C\C/C=C\C/C=C\CCCCC(=O)NCC(=O)O`, the activity change, negative = inhibition result is “inactive”.

With `COC(=O)C1=C(C(=O)OC)[C@@H]2Nc3ccccc3[C@@]23C[C@@H](C(=O)OC)N(S(=O)(=O)c2ccc([N+](=O)[O-])cc2)C3=N1`, the activity change, negative = inhibition is -3.38% [at 7.66 µM].

`COc1cccc(C(=O)Nc2ccc(N3CCCC3)cc2)c1`: the Potency was 4.47 µM (active).

As to `COc1ccc(OC)c(N=Cc2c(O)[nH]c3ccccc23)c1`, the activity change, negative = inhibition result was “inactive”.

Take `CC1=C2[C@@H](O)[C@H]([C@@H](C)C(=O)NCCC(C)C)CC[C@@]2(C)C=CC1=O`: the activity change, negative = inhibition entry is “inactive”.

For the compound `COc1ccc(-c2c(C)cc3oc(=O)cc(-c4ccccc4)c3c2C)cc1C=O`, the activity change, negative = inhibition entry was “inactive”.

`CC(=O)CC(c1ccccc1)C1C(=O)Oc2ccccc2C1=O` (configuration not stated): the activity change, negative = inhibition result was “inactive”.

Consider `CC[C@@]12C=C(/C=C/c3ccccc3)[C@](CC)(C1)[C@H](c1ccccc1)CC2=O`, for which the activity change, negative = inhibition entry is “inactive”.

As to `C/C=C1\C2C=C(C)CC1(N)c1ccc(=O)[nH]c1C2` (configuration not stated), the activity change, negative = inhibition entry was “inactive”.

In the case of `Cc1ccc(-c2nc3ccccc3[nH]2)cc1N`, the Potency is 6.31 µM (active).

Turning to `C=CCOC(=O)NC(c1ccc(F)c(F)c1)C(C(=O)COC)C(=O)OC` (configuration not stated), the activity change, negative = inhibition result was “inactive”.

As to `O=C1C=C(c2ccccc2)CCC1`, the activity change, negative = inhibition result is “inactive”.

Turning to `COc1ccc(/C=C2\CCc3ccccc3C2=O)c(OC)c1OC`, the activity change, negative = inhibition entry is “inactive”.

Regarding `COC(=O)N/N=C/c1ccc(/C=N/NC(=O)OC)cc1`, the activity change, negative = inhibition result was “inactive”.

Consider `COC(=O)CCCC1=CC2=CC(=O)C(C)(OC(=O)c3cccs3)C(=O)C2=CN1c1ccc(CO)cc1` (configuration not stated), for which the activity change, negative = inhibition is -0.663% [at 7.66 µM].

In the case of `COc1ccc2c(c1)O[C@@H](c1ccc3c(c1)OCO3)[C@H](OC(=O)NCCc1ccc(OC)c(OC)c1)C2=O`, the activity change, negative = inhibition entry is “inactive”.

For the compound `C=CCC(C)(O)c1ccco1` (configuration not stated), the activity change, negative = inhibition result was “inactive”.

`C/C(Nc1ccc2oc(=O)ccc2c1)=C1/C(=O)CC2[C@@H]1C2(C)C` (some centres not stated): the activity change, negative = inhibition result is “inactive”.

On to `CCCCC/C=C\C/C=C\CCCCCCCCCC(=O)O`, for which the activity change, negative = inhibition result is “inactive”.

Regarding `C[C@@H]1C(c2ccc(F)cc2)=NN(c2ccc(Br)cc2)[C@H]1C(=O)N1CCOC1=O`, the activity change, negative = inhibition entry was “inactive”.

Regarding `CC(=O)[C@H](C(c1ccccc1)N1CCOCC1)N1CCOCC1` (some centres not stated), the activity change, negative = inhibition is -6.68% [at 7.66 µM].

Take `O=C(Oc1ccc(-c2nc(-c3ccccn3)no2)cc1)c1ccccc1`: the Potency is 4.47 µM (active).

For the compound `CC(C)(Oc1ccc(C2CC2(Cl)Cl)cc1)C(=O)O` (configuration not stated), the activity change, negative = inhibition result was “inactive”.

For the compound `O=C1/C(=C/c2cccs2)CCc2ccccc21`, the Potency is 11.2 µM (active).

For `C=CC1(C)CC(=O)C2(O)C(C)(O1)C(OC(C)=O)C(O)C1C(C)(C)CCC(O)C12C` (configuration not stated), the activity change, negative = inhibition entry is “inactive”.

For `Cc1cccc(N=C2NN=C(c3c[nH]c4ccccc34)CS2)c1`, the activity change, negative = inhibition result was “inactive”.

`C=CCN1c2ccccc2[C@]23C[C@@H](C(=O)OC)N(S(=O)(=O)c4ccc([N+](=O)[O-])cc4)C2=NC(C(=O)OC)=C(C(=O)OC)[C@H]13`: the activity change, negative = inhibition was -1.89% [at 7.66 µM].

As for `S=C(NCCCc1cnc[nH]1)NCCCN(Cc1ccc(Cl)c(Cl)c1)c1ccc(Br)cn1`, the activity change, negative = inhibition is 2.07% [at 39.9 µM].

Take `COc1cc(/C=N/NC(=O)c2ccccc2)ccc1OS(=O)(=O)c1ccccc1`: the activity change, negative = inhibition result was “inactive”.

As for `CC(C)(C)OC(=O)NCCCC1=CC2=CC(=O)C(C)(OC(=O)c3ccco3)C(=O)C2=CO1` (configuration not stated), the activity change, negative = inhibition entry is “inactive”.

For `COc1ccc(C2CC(=O)Oc3ccc(C(C)(C)C)cc32)cc1` (configuration not stated), the activity change, negative = inhibition entry is “inactive”.

For `CC[C@H](C)[C@@H](NC(=O)O[C@@H]1C(=O)c2cc(OC)ccc2O[C@H]1c1cccc(OC)c1)C(=O)OC`, the activity change, negative = inhibition entry is “inactive”.

With `CCC1C/C(=C/c2cccs2)C(=O)/C(=C/c2cccs2)C1` (configuration not stated), the activity change, negative = inhibition result was “inactive”.

Regarding `c1csc(-c2nc(-c3ccncc3)no2)c1`, the activity change, negative = inhibition result was “inactive”.

On to `CCCCCCCC[C@@H](O)/C=C/C=C/C=C\[C@@H](O)CCCC(=O)O`, for which the activity change, negative = inhibition result is “inactive”.

Consider `C[C@@]12CCC(=O)C=C1CC[C@H]1C2[C@@H](O)C[C@]2(C)[C@@H]1CC[C@@]2(O)C(=O)COC(=O)C1CCCC1` (some centres not stated), for which the activity change, negative = inhibition was -5.73% [at 7.66 µM].

As to `COc1ccc(-c2nc3c(c4c2C[C@H](c2ccccc2)OC4)CN(C(=O)c2ccco2)CC3)c(C)c1`, the activity change, negative = inhibition was -7.1% [at 7.66 µM].

Consider `C=C/C1=C/Cc2ccccc2[C@H](C[N+](=O)[O-])C(C(=O)OC)(C(=O)OC)C1`, for which the activity change, negative = inhibition result was “inactive”.

Turning to `CC/C=C\C/C=C\C/C=C\C/C=C\C/C=C\C/C=C\CCC(=O)NC(C)C(=O)O` (configuration not stated), the activity change, negative = inhibition entry was “inactive”.

As to `COc1ccc(C(=O)Nc2ccccc2C(=O)N/N=C/c2ccccc2OC)cc1`, the Potency was 6.31 µM (active).

On to `Cc1nonc1C(=O)N/N=C/c1ccc(O)cc1`, for which the Potency was 5.01 µM (active).

For `COC(=O)C1(C(C)=O)CC2=CC[C@H]3C(=O)N(c4ccccc4)C(=O)[C@H]3[C@@H]2Cc2ccccc2[C@@H]1C[N+](=O)[O-]` (some centres not stated), the activity change, negative = inhibition entry was “inactive”.

Turning to `CN(c1ccc2nc3ccccc3c(=O)n2n1)C1CCCCC1`, the Potency is 6.31 µM (active).

Take `Cc1ccsc1C(=O)OCC(=O)c1cc2ccccc2o1`: the activity change, negative = inhibition entry is “inactive”.

For the compound `COc1ccc(C(=O)NC(=S)Nc2ccc(N3CCCC3)cc2)cc1OC`, the activity change, negative = inhibition result is “inactive”.

For the compound `CC(C)C[C@H](NC(=O)[C@H](O)[C@H](N)Cc1ccccc1)C(=O)O`, the activity change, negative = inhibition entry was “inactive”.

As to `COc1cccc(OC)c1C(=O)Nc1ccc(N2CCCCC2)cc1`, the activity change, negative = inhibition result was “inactive”.

For `O=C(O)C1CCCN(CCC=C(c2ccccc2)c2ccccc2)C1` (configuration not stated), the activity change, negative = inhibition entry is “inactive”.

`CC(Nc1oc(-c2ccccc2)nc1-c1ccccc1)c1ccccc1` (configuration not stated): the activity change, negative = inhibition entry is “inactive”.

`CC(=O)/C(C)=N/O`: the activity change, negative = inhibition result was “inactive”.

Consider `COc1ccc(/C=N/NC(=O)c2ccccc2)cc1OS(=O)(=O)c1ccccc1`, for which the activity change, negative = inhibition result is “inactive”.

Take `COCCN1C=C2C(=O)C(C)(OC(=O)C3CCCC3)C(=O)C=C2C=C1c1ccsc1` (configuration not stated): the activity change, negative = inhibition is -8.74% [at 7.66 µM].

With `Cc1cc(C(=O)Cn2cnc3cc([N+](=O)[O-])ccc3c2=O)c(C)n1CC1CCCO1` (configuration not stated), the activity change, negative = inhibition result is “inactive”.

In the case of `CCn1c(/C=N/NC(=O)c2ccc(OC)cc2)nc2ccccc21`, the activity change, negative = inhibition result is “inactive”.

In the case of `O=C(O)CCC(=O)O`, the activity change, negative = inhibition entry is “inactive”.

For the compound `CN1c2ccccc2-c2nc3ccccc3n2C1c1ccco1` (configuration not stated), the activity change, negative = inhibition entry was “inactive”.

As to `Cc1cccc([C@H]2[C@@H]3C=CC[C@@H](C)[C@@H]3C(=O)N2Cc2ccccc2)c1`, the activity change, negative = inhibition entry is “inactive”.

Turning to `CC/C=C\C/C=C\C/C=C\C/C=C\C/C=C\C/C=C\CCC(=O)NCCc1ccc(O)c(O)c1`, the activity change, negative = inhibition entry was “inactive”.

In the case of `Cc1csc(-c2nc3ccccc3n2C)n1`, the Potency is 4.47 µM (active).

Take `OC[C@H]1O[C@@H](n2cnc3c(NC4CCCC4)ncnc32)[C@H](O)[C@H]1O`: the activity change, negative = inhibition entry is “inactive”.

As for `Cn1cccc1-c1nc2ccccc2n1C`, the activity change, negative = inhibition entry is “inactive”.

As for `CCCCC/C=C\CC1OC1CCCCCCCC(=O)O` (configuration not stated), the activity change, negative = inhibition entry was “inactive”.

Consider `CCN1C(=O)N[C@@H](c2ccccc2)[C@H](C(C)=O)[C@H]1C`, for which the activity change, negative = inhibition is -7.74% [at 7.66 µM].

For `C#CCCOC(=O)N1C2=NC(C(=O)OC)=C(C(=O)OC)[C@@H]3N(C)c4ccc(OC)cc4[C@]23C[C@H]1C(=O)OC`, the activity change, negative = inhibition is -8.5% [at 7.66 µM].

In the case of `Cc1ccsc1C(=O)OCC(=O)c1cc(C)n(CC2CCCO2)c1C` (configuration not stated), the Potency was 12.6 µM (active).

In the case of `CCOC(=O)C1=C(C(=O)OCC)C(C(=O)OCC)N(S(=O)(=O)C(F)(F)F)c2ccccc21` (configuration not stated), the activity change, negative = inhibition result is “inactive”.

As to `COC(=O)CCCC1=CC2=CC(=O)C(C)(OC(=O)c3cccs3)C(=O)C2=CN1CC1CC1` (configuration not stated), the activity change, negative = inhibition was -3.89% [at 7.66 µM].

Turning to `COc1ccc(CCn2c(-c3ccco3)nc3nc4ccccc4nc32)cc1OC`, the activity change, negative = inhibition result was “inactive”.

Consider `COC(=O)C1=C(C(=O)OC)[C@@H]2N(C)c3ccccc3[C@@]23C[C@@H](C(=O)OC)N(S(=O)(=O)c2ccc(Br)cc2)C3=N1`, for which the activity change, negative = inhibition was -4.44% [at 7.66 µM].
